A short description of test [1]: qHTS RealTime-Glo MT Cell Viability Assay in HepG2 cells - 40 hour (AID 1224870). Further: nearly all actives have a fitted effect of over 50% in size. In short, it runs like this:
(§1)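 Real-time viability: cells seeded at 600 per well together with NanoLuc and cell-permeant prosubstrate, compounds added after 5 h incubation. Luminescence tracked at 0, 8, 16, 24, 32 and 40 h of exposure.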
In general terms: qHTS replaces the single test concentration by a dilution series.

Test [2] is described as follows: A CellTox Green Cytotoxicity Assay to monitor cytotoxicity in HEK293 cells - 40 hour (AID 1224871). Further: nearly all actives have a fitted effect of over 45% in size. Further: potency means the concentration at half of the fitted maximal effect. The gist of the method: (§2)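 Homogeneous no-lysis format: HEK293 cell suspension mixed with CellTox Green reagent, seeded, incubated 5 h at 37 C/5% CO2, then dosed by pintool with compound in DMSO.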
Test [3] is described as follows: qHTS RealTime-Glo MT Cell Viability Assay in HepG2 cells - 8 hour (AID 1224873). Further: nearly all actives have a fitted effect of over 55% in size. The gist of the method: as §1
Test [4] is described as follows: qHTS RealTime-Glo MT Cell Viability Assay in HEK293 cells - 40 hour (AID 1224874). Further: nearly all actives have a fitted effect of over 50% in size. Further: potency means the concentration at half of the fitted maximal effect. The following applies: RealTime-Glo luminescence; max response: stronger effect = lower value. In short, it runs like this: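 Measured as luminescence from the same continuously cultured HEK293 wells at successive time points (0, 8, 16, 24, 32, 40 h) after compound addition. Reagent present from seeding; dosing at 5 h; incubation 37 C.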

Test [5] in a line: A CellTox Green Cytotoxicity Assay to monitor cytotoxicity in HepG2 cells - 16 hour (AID 1224876). Further: nearly all actives have a fitted effect of over 45% in size. Further: potency means the concentration at half of the fitted maximal effect. In short, it runs like this: (§3)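 Fluorescent DNA-binding dye, 600 HepG2 cells/well, 5 h preincubation then compound in DMSO; same plates read at 0–40 h, 37 C.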
The nature of test [6]: qHTS RealTime-Glo MT Cell Viability Assay in HepG2 cells - 32 hour (AID 1224877). Further: nearly all actives have a fitted effect of over 55% in size. In short, it runs like this:
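HepG2 suspension premixed with RealTime-Glo reagents is plated at 600 cells per well and left 5 h at 37 C/5% CO2. Compounds in DMSO then go in, and bioluminescence reflecting viable cell number is recorded over 40 h.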

The nature of test [7]: A CellTox Green Cytotoxicity Assay to monitor cytotoxicity in HepG2 cells - 24 hour (AID 1224878). Further: nearly all actives have a fitted effect of over 45% in size. Further: potency means the concentration at half of the fitted maximal effect. In short, it runs like this:
as §3

Test [8] is described as follows: A CellTox Green Cytotoxicity Assay to monitor cytotoxicity in HepG2 cells - 40 hour (AID 1224879). Further: nearly all actives have a fitted effect of over 40% in size. Further: potency means the concentration at half of the fitted maximal effect. In short, it runs like this:
as §3

Test [9] in a line: A CellTox Green Cytotoxicity Assay to monitor cytotoxicity in HEK293 cells - 24 hour (AID 1224875). Further: nearly all actives have a fitted effect of over 45% in size. Further: potency means the concentration at half of the fitted maximal effect. On activity change: series mostly up to about 77 µM. The gist of the method: as §2
A short description of test [10]: qHTS RealTime-Glo MT Cell Viability Assay in HEK293 cells - 16 hour (AID 1224872). Further: nearly all actives have a fitted effect of over 50% in size. Further: potency means the concentration at half of the fitted maximal effect. The gist of the method:
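Reads taken at 0, 8, 16, 24, 32 and 40 h from the same wells. HEK293 cells (600/well) carried RealTime-Glo reagents from seeding, with compound added after a 5 h settle at 37 C.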

Inconclusive results are not listed. A number with no mark means an inactive call. The source made the active and inactive calls. The call rests on the fitted dose curve; in most records, active means well fitted curve in the direction sought with a large enough effect in the repeat runs; inconclusive means weak or mixed curves; inactive means no such curve, though single readings can be large; an effect the other way counts as inactive or inconclusive.

Here are results for 27 molecules from PubChem BioAssay (Tox21).
On the % scale 0 is the no-effect control and ±100 the full control effect.

Turning to `NC1CCN(c2cccc(Cl)n2)CC1`, the Potency entry in test [1], in test [2], in [5], in test [6], in [7] and in [8] was “inactive” in each case. For the same molecule, in test [3], the molecule was classed as inactive. The max response in test [4] is -1.03%.
On to `CC(C)c1cccc(C(C)C)c1N`, for which the Potency entry in [1] and in [6] was “inactive” throughout. Besides, the result in test [3] was inactive. The max response in test [4] is -0.332%.
For `CC/C=C\C#N`, the Potency entry in test [1], in test [2], in test [9], in test [5], in test [7] and in [8] was “inactive” each time. Also, the result in [3] was inactive. Further, in [4], the max response was 20.1%.
Turning to `OCC(CO)(CO)COCC(CO)(CO)CO`, the Potency entry in test [2], in test [10], in test [9], in [5], in test [6] and in [7] was “inactive” each time. For the same molecule, the Potency entry in [8] is “inactive”. In [3], the outcome was inactive. For the same molecule, the max response in test [4] was 9.54%.
Regarding `Cc1ncc(CSSCc2cnc(C)c(O)c2CO)c(CO)c1O`, the Potency entry in test [1], in [2], in [9], in test [5], in test [6] and in [8] was “inactive” in each case. The outcome in test [3] was inactive. For the same molecule, the max response in [4] is 5.83%.
For the molecule `NC(=O)Nc1nc2ccccc2[nH]1`, the Potency entry in [1], in test [10], in [5] and in test [8] was “inactive” in each case. In addition, the result in [3] was inactive. Also, the max response in test [4] was -25.5%.
Regarding `C1CCCCCCCCCCC1`, the cytotoxicity increase is -40.6% [at 15.8 µM] in [2], -3.96% [at 15.8 µM] in test [5] and -12.7% [at 15.8 µM] in [8]. The viability change, negative = cytotoxic in test [3] was -9.68% [at 15.8 µM]. For the same molecule, the activity change in test [9] is -35.9% [at 15.8 µM, stronger effect = higher value]. Besides, the activity change, negative = cytotoxic in [6] is 12% [at 15.8 µM]. The cytotoxicity in test [7] is -7.04% [at 15.8 µM].
For the molecule `Nc1ccc2cc(S(=O)(=O)O)ccc2c1`, the Potency result in test [1], in [2], in test [5], in [6], in test [7] and in [8] was “inactive” in each case. In addition, the outcome in [3] was inactive. Also, in test [4], the max response is -14%.
For `C/C=C1\C(=O)C[C@H]2[C@@H]3CCC4=CC(=O)CC[C@]4(C)[C@H]3CC[C@]12C`, the Potency entry in test [1], in test [9], in [5], in test [6], in [7] and in [8] was “inactive” each time. The result in test [3] was inactive. Besides, in test [4], the Potency is 21.4 µM (active).
Consider `O=[N+]([O-])c1ccc(Oc2ccc([N+](=O)[O-])cc2)cc1`, for which the Potency entry in [1], in test [2], in test [9], in [5], in test [6] and in test [7] was “inactive” in each case. Further, the Potency entry in test [8] was “inactive”. For the same molecule, the molecule was classed as inactive in test [3].
Consider `CCN(CC)S(=O)(=O)c1ccc(C(=O)O)cc1`, for which the Potency entry in test [1], in [5], in [7] and in [8] was “inactive” each time. Besides, in test [3], the molecule was called inactive.
As for `CCCCCCCCCCCCCCCCCCOCC(O)CO` (stereo not drawn), the Potency entry in test [1], in test [2], in test [9], in test [6] and in [8] was “inactive” in each case. Also, the molecule was called inactive in test [3]. Moreover, the max response in test [4] is -20.9%.
As to `NC(=O)c1c(Cl)cccc1Cl`, the Potency entry in test [1], in test [2], in [5], in test [6], in test [7] and in [8] was “inactive” in each case. For the same molecule, the call in [3] was inactive. In test [4], the max response was -0.288%.
Regarding `O=C(CCOCCOCCOCCOCCC(=O)Nc1c(I)cc(I)c(C(=O)O)c1I)Nc1c(I)cc(I)c(C(=O)O)c1I`, the Potency entry in test [1], in test [2], in test [9], in [5], in [7] and in test [8] was “inactive” each time. In addition, the result in [3] was inactive. Moreover, in [4], the max response was -0.881%.
`O=C(O)Cc1cc(I)c(Oc2cc(I)c(O)c(I)c2)c(I)c1`: the Potency entry in test [1], in test [10], in [5], in test [7] and in test [8] was “inactive” throughout. Also, the molecule was classed as inactive in test [3]. In test [4], the max response was 1.65%.
Take `CC(C)CCOC(=O)CC(C)C`: the Potency entry in [1], in test [10], in test [5], in test [6] and in [8] was “inactive” in each case. Besides, the result in test [3] was inactive. The max response in test [4] is 14.4%.
For `NC(=O)CCCCC1CCSS1` (stereo not drawn), the Potency result in test [1], in [2], in [9], in test [7] and in test [8] was “inactive” in each case. Further, in test [3], the molecule was classed as inactive. Also, the max response in test [4] was 4.59%.
For the molecule `COc1cccc(Br)c1`, the Potency entry in [1], in [2], in [9] and in [6] was “inactive” throughout. Further, in [3], the result was inactive. Also, the max response in test [4] is -10%.
Consider `Nc1ccn(C2CO[C@H](CO)O2)c(=O)n1` (stereo partly drawn), for which the Potency result in test [1] and in test [6] was “inactive” in each case. Further, the Potency in test [2] was 15.1 µM (active); in test [9], 19 µM (active); in test [5], 8.49 µM (active); in test [8] it was 7.56 µM (active). Moreover, in test [3], the molecule was called inactive. Moreover, the max response in test [4] is -2.21%.
Take `CC(C)COC(=O)C(C)C`: the Potency entry in test [1], in test [2], in test [5], in test [6], in test [7] and in test [8] was “inactive” in each case. Further, in test [3], the outcome was inactive. In test [4], the max response is 3.76%.
With `c1cc(CN2CCCCC2)cc(OCCCNc2nc3ccccc3s2)c1`, the Potency result in [2] and in test [9] was “inactive” in each case. Further, the Potency is 9.52 µM (active) in test [10], 9.52 µM (active) in test [4], 26.8 µM (active) in [7] and 23.9 µM (active) in test [8]. Besides, the result in test [3] was inactive.
`Cc1onc(-c2ccccc2)c1-c1ccc(S(N)(=O)=O)cc1`: the Potency result in test [1], in [2], in [9], in test [5], in [6] and in [8] was “inactive” throughout. Further, the call in test [3] was inactive.
On to `O=C(O)c1ccccc1S`, for which the Potency entry in test [1], in test [10], in [5], in test [6], in test [7] and in test [8] was “inactive” each time. Further, in test [3], the call was inactive. In addition, the max response in test [4] is -0.793%.
As to `CCCCNc1ccccc1`, the Potency result in [1], in [2], in test [5], in test [6] and in test [8] was “inactive” each time. The outcome in test [3] was inactive. Further, the max response in [4] was 2.6%.
For the molecule `c1ccc(CCCc2ccccn2)cc1`, the Potency result in [1], in test [10], in test [5], in test [6], in test [7] and in [8] was “inactive” each time. In addition, the call in test [3] was inactive. Further, the max response in test [4] was -0.97%.
As for `CC(C)(C)C(=O)/C=C/c1ccc(Cl)cc1`, the Potency entry in test [1], in test [10], in test [9], in test [5], in [6] and in [7] was “inactive” in each case. Besides, the Potency result in [8] was “inactive”. In test [3], the result was inactive. The max response in [4] was -0.497%.
Take `Fc1ccccc1-c1ccccc1`: the Potency result in test [1], in test [10], in [5], in test [6] and in test [7] was “inactive” in each case. In addition, in test [3], the call was inactive. In [4], the max response is -21.5%.
